The supplement of paper PMC7156485
± gives the standard deviation of the averaged measurements.

What was measured:
Conditions in all cases: concentration: 10 µM; 24 h
HCC1569 [1] = experiment: cell number relative to DMSO (% of DMSO); higher = more cells (less growth inhibition / toxicity)
Summary of the method: (§1)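 Treatment: HCC1569 and TDF cells, 800 per well in 384-well plates with RPMI and 10% FBS, were given compounds at 10 µM for 24 h at 37 °C, in triplicate. Readout: after 3.7% formaldehyde fixation, cells were stained with a rabbit anti-H1.0 antibody, an AlexaFluor 647 secondary and DAPI. Reported values are H1.0 nuclear intensity or cell number as percent of the plate control, taken as the median of replicates, with positional smoothing for HCC1569.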

TDF [2] = experiment: as above
Summary of the method: as §1

TDF [3] = experiment: H1.0 immunofluorescence intensity relative to DMSO (% of DMSO); higher = stronger H1.0 induction, active = 120 or more
Summary of the method: as §1

HCC1569 [4] = experiment: H1.0 immunofluorescence intensity relative to DMSO (% of DMSO); higher = stronger H1.0 induction, active = 140 or more
Summary of the method: as §1
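Throughout, for H1.0 immunofluorescence intensity relative to DMSO: TDF is a line of transformed human dermal fibroblasts of mesenchymal origin.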
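Throughout, for cell number relative to DMSO: TDF denotes transformed human dermal fibroblasts of mesenchymal origin.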

Compound: COc1ccc(C(=O)c2c(C)n(CCN3CCOCC3)c3cc(I)ccc23)cc1
- cell number (HCC1569 [1]): 85.1
- cell number (TDF [2]): 82.3
- H1.0 immunofluorescence intensity (TDF [3]): 108 (inactive)
- H1.0 immunofluorescence intensity (HCC1569 [4]): 128 (inactive)

Compound: CC(C)N(CCC(C(N)=O)(c1ccccc1)c1ccccn1)C(C)C.O=P(O)(O)O (stereo unspecified)
- cell number (HCC1569 [1]): 99.8
- cell number (TDF [2]): 101
- H1.0 immunofluorescence intensity (TDF [3]): 103 (inactive)
- H1.0 immunofluorescence intensity (HCC1569 [4]): 102 (inactive)

Compound: Cl.Cl.Clc1ccc(N2CC3CCC(C2)N3)nn1
- cell number (HCC1569 [1]): 103
- cell number (TDF [2]): 110
- H1.0 immunofluorescence intensity (TDF [3]): 90.8 (inactive)
- H1.0 immunofluorescence intensity (HCC1569 [4]): 95.7 (inactive)

Compound: Br.CCCN(CCC)CCc1ccc(O)c(O)c1 [Dipropyldopamine hydrobromide]
- cell number (HCC1569 [1]): 97.9
- cell number (TDF [2]): 104
- H1.0 immunofluorescence intensity (TDF [3]): 90.8 (inactive)
- H1.0 immunofluorescence intensity (HCC1569 [4]): 100 (inactive)

Compound: Cl.NN=C(N)N [Aminoguanidine hydrochloride]
- cell number (HCC1569 [1]): 105
- cell number (TDF [2]): 109
- H1.0 immunofluorescence intensity (TDF [3]): 93.8 (inactive)
- H1.0 immunofluorescence intensity (HCC1569 [4]): 94.2 (inactive)

Compound: CCCCc1ccc(C(=O)O)nc1 [Fusaric acid]
- cell number (HCC1569 [1]): 105
- cell number (TDF [2]): 110
- H1.0 immunofluorescence intensity (TDF [3]): 90.2 (inactive)
- H1.0 immunofluorescence intensity (HCC1569 [4]): 88.6 (inactive)

Compound: C[N+]1(C)C2CCC1CC(OC(=O)C(CO)c1ccccc1)C2.[Br-] (stereo unspecified) [Atropine methyl bromide]
- cell number (HCC1569 [1]): 102
- cell number (TDF [2]): 105
- H1.0 immunofluorescence intensity (TDF [3]): 91.2 (inactive)
- H1.0 immunofluorescence intensity (HCC1569 [4]): 93.9 (inactive)

Compound: Cl.O=C(N[C@H]1CN2CCC1CC2)c1c[nH]c2ccsc2c1=O
- cell number (HCC1569 [1]): 106
- cell number (TDF [2]): 94.7
- H1.0 immunofluorescence intensity (TDF [3]): 98.3 (inactive)
- H1.0 immunofluorescence intensity (HCC1569 [4]): 107 (inactive)

Compound: CC(C)(O)C1C2OC(=O)C1C1(O)CC3OC34C(=O)OC2C14C (stereo unspecified) [Picrotonin]
- cell number (HCC1569 [1]): 99.4
- cell number (TDF [2]): 100
- H1.0 immunofluorescence intensity (TDF [3]): 97.2 (inactive)
- H1.0 immunofluorescence intensity (HCC1569 [4]): 82.5 (inactive)

Compound: CC1CCC2(NC1)OC1CC3C4CCC5CC(O)CCC5(C)C4CCC3(C)C1C2C (stereo unspecified) [Tomatidine]
- cell number (HCC1569 [1]): 104
- cell number (TDF [2]): 102
- H1.0 immunofluorescence intensity (TDF [3]): 99.2 (inactive)
- H1.0 immunofluorescence intensity (HCC1569 [4]): 83.5 (inactive)

Compound: Cc1cccc(C)c1NC1=NCCCS1.Cl [Xylazine hydrochloride]
- cell number (HCC1569 [1]): 100
- cell number (TDF [2]): 118
- H1.0 immunofluorescence intensity (TDF [3]): 99.9 (inactive)
- H1.0 immunofluorescence intensity (HCC1569 [4]): 111 (inactive)

Compound: Cl.Clc1ccc(N2CCN(Cc3c[nH]c4ncccc34)CC2)cc1 [L-745,870 hydrochloride]
- cell number (HCC1569 [1]): 99.5
- cell number (TDF [2]): 90.2
- H1.0 immunofluorescence intensity (TDF [3]): 115 (inactive)
- H1.0 immunofluorescence intensity (HCC1569 [4]): 102 (inactive)

Compound: O=C1C=C2C(=CCOC2O)O1 (stereo unspecified) [Patulin]
- cell number (HCC1569 [1]): 22.4
- cell number (TDF [2]): 8.4
- H1.0 immunofluorescence intensity (TDF [3]): 224 (active)
- H1.0 immunofluorescence intensity (HCC1569 [4]): 132 (inactive)

Compound: CNCCc1ccc(O)c(O)c1.Cl [N-Methyldopamine hydrochloride]
- cell number (HCC1569 [1]): 105
- cell number (TDF [2]): 92.2
- H1.0 immunofluorescence intensity (TDF [3]): 95.3 (inactive)
- H1.0 immunofluorescence intensity (HCC1569 [4]): 94 (inactive)

Compound: NCC1(CC(=O)O)CCCCC1 [Gabapentin]
- cell number (HCC1569 [1]): 104 ± 4.7
- cell number (TDF [2]): 108 ± 6.5
- H1.0 immunofluorescence intensity (TDF [3]): 94.7 (inactive)
- H1.0 immunofluorescence intensity (HCC1569 [4]): 93.5 (inactive)

Compound: NC(CCP(=O)(O)O)C(=O)O (racemic)
- cell number (HCC1569 [1]): 99.4
- cell number (TDF [2]): 101
- H1.0 immunofluorescence intensity (TDF [3]): 96.9 (inactive)
- H1.0 immunofluorescence intensity (HCC1569 [4]): 91.1 (inactive)

Compound: Cl.OC1CCCCC1N1CCC(c2ccccc2)CC1 (stereo unspecified) [Vesamicol hydrochloride]
- cell number (HCC1569 [1]): 99
- cell number (TDF [2]): 104
- H1.0 immunofluorescence intensity (TDF [3]): 94.2 (inactive)
- H1.0 immunofluorescence intensity (HCC1569 [4]): 106 (inactive)

Compound: NC(=O)COc1c(F)cc(SCCNS(=O)(=O)c2ccccc2)cc1F
- cell number (HCC1569 [1]): 106
- cell number (TDF [2]): 102
- H1.0 immunofluorescence intensity (TDF [3]): 93.5 (inactive)
- H1.0 immunofluorescence intensity (HCC1569 [4]): 106 (inactive)

Compound: CNC(=O)Oc1ccc2c(c1)C1(C)CCN(C)C1N2C (stereo unspecified) [Physostigmine]
- cell number (HCC1569 [1]): 104
- cell number (TDF [2]): 104
- H1.0 immunofluorescence intensity (TDF [3]): 102 (inactive)
- H1.0 immunofluorescence intensity (HCC1569 [4]): 94.1 (inactive)

Compound: Cc1c2ccncc2c(C)c2c1[nH]c1ccccc12 [Ellipticine]
- cell number (HCC1569 [1]): 69.4 ± 8.6
- cell number (TDF [2]): 39.3 ± 6.6
- H1.0 immunofluorescence intensity (TDF [3]): 104 (inactive)
- H1.0 immunofluorescence intensity (HCC1569 [4]): 194 (active)

Compound: CC(O)(CS(=O)(=O)c1ccc(F)cc1)C(=O)Nc1ccc(C#N)c(C(F)(F)F)c1 (stereo unspecified) [Bicalutamide]
- cell number (HCC1569 [1]): 99.1
- cell number (TDF [2]): 104
- H1.0 immunofluorescence intensity (TDF [3]): 94.6 (inactive)
- H1.0 immunofluorescence intensity (HCC1569 [4]): 98.8 (inactive)

Compound: CN1CC(C(=O)NC2(C)OC3(O)C4CCCN4C(=O)C(Cc4ccccc4)N3C2=O)CC2c3cccc4[nH]cc(c34)CC21.CS(=O)(=O)O (stereo unspecified) [Dihydroergotamine methanesulfonate]
- cell number (HCC1569 [1]): 102
- cell number (TDF [2]): 108
- H1.0 immunofluorescence intensity (TDF [3]): 90.1 (inactive)
- H1.0 immunofluorescence intensity (HCC1569 [4]): 95.5 (inactive)

Compound: CCCN1CCCC(c2cccc(C#N)c2)C1.Cl (stereo not drawn) [S(-)-DS 121 hydrochloride]
- cell number (HCC1569 [1]): 100
- cell number (TDF [2]): 96.1
- H1.0 immunofluorescence intensity (TDF [3]): 92.4 (inactive)
- H1.0 immunofluorescence intensity (HCC1569 [4]): 84.5 (inactive)

Compound: N#CC(C#N)=Cc1ccc(O)c(O)c1 [Tyrphostin 23]
- cell number (HCC1569 [1]): 92.8
- cell number (TDF [2]): 93.1
- H1.0 immunofluorescence intensity (TDF [3]): 94.4 (inactive)
- H1.0 immunofluorescence intensity (HCC1569 [4]): 102 (inactive)

Compound: CC1CCC2(NC1)OC1CC3C4CC=C5CC(O)CCC5(C)C4CCC3(C)C1C2C (stereo unspecified) [Solasodine]
- cell number (HCC1569 [1]): 102
- cell number (TDF [2]): 97.4
- H1.0 immunofluorescence intensity (TDF [3]): 100 (inactive)
- H1.0 immunofluorescence intensity (HCC1569 [4]): 89.2 (inactive)

Compound: C[N+](C)(C)CCCCCCCCCC[N+](C)(C)C.[Br-].[Br-] [Decamethonium dibromide]
- cell number (HCC1569 [1]): 101
- cell number (TDF [2]): 100
- H1.0 immunofluorescence intensity (TDF [3]): 91.7 (inactive)
- H1.0 immunofluorescence intensity (HCC1569 [4]): 88.8 (inactive)

Compound: CNC(=O)OCC[N+](C)(C)C.[Cl-] [Methylcarbamylcholine chloride]
- cell number (HCC1569 [1]): 101
- cell number (TDF [2]): 92.5
- H1.0 immunofluorescence intensity (TDF [3]): 99.2 (inactive)
- H1.0 immunofluorescence intensity (HCC1569 [4]): 95.8 (inactive)

Compound: COc1cccc2c1cc([N+](=O)[O-])c1c(C(=O)O)cc3c(c12)OCO3 [Aristolochic acid A]
- cell number (HCC1569 [1]): 102
- cell number (TDF [2]): 110
- H1.0 immunofluorescence intensity (TDF [3]): 98.4 (inactive)
- H1.0 immunofluorescence intensity (HCC1569 [4]): 91.2 (inactive)

Compound: COC(=O)N1CCN(C(=O)Cc2ccc(Cl)c(Cl)c2)C(CN2CCCC2)C1.O=C(O)C=CC(=O)O (stereo unspecified)
- cell number (HCC1569 [1]): 100
- cell number (TDF [2]): 102
- H1.0 immunofluorescence intensity (TDF [3]): 97.7 (inactive)
- H1.0 immunofluorescence intensity (HCC1569 [4]): 95.7 (inactive)
